Source: the supplement of paper PMC6555819

Experiments:
Assay in all cases: PBM binding z-score (relative to random genomic background probes); higher = stronger binding; sequences stand for … in GC…GCGATTGACAGCGTAGAATGAAGG
[1] = system: FXR:RXRa (NR concentration 270 nM, RXRa partner concentration 90 nM)
Summary of the method: (§1)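 Custom Agilent 4×180K protein-binding microarrays carried double-stranded probes. Their 34-nt variable regions held direct-repeat seeds, single-nucleotide variants, half-site ablations and random human genomic background sequences. Arrays were incubated 1 h with ligand-free nuclear receptor dimers in PBS pH 7.4, 2% milk, 0.02% Triton X-100, 1 mM DTT, 0.2 mg/mL BSA and 0.4 mg/ml salmon testes DNA. Antibodies against each partner (one per run) detected binding, and scanned fluorescence was regression-normalized. Binding z-scores use random background probes as reference.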

[2] = system: LXRa:RXRa (NR concentration 270 nM, RXRa partner concentration 90 nM)
Summary of the method: as §1

[3] = system: LXRa homodimer (NR concentration 270 nM)
Summary of the method: as §1

[4] = system: LXRb:RXRa (NR concentration 270 nM, RXRa partner concentration 90 nM)
Summary of the method: as §1

[5] = system: LXRb homodimer (NR concentration 270 nM)
Summary of the method: as §1

[6] = system: PPARa:RXRa (NR concentration 270 nM, RXRa partner concentration 90 nM)
Summary of the method: as §1

[7] = system: PPARg:RXRa (NR concentration 180 nM, RXRa partner concentration 90 nM)
Summary of the method: as §1

[8] = system: PPARg:RXRa 270nM:90nM, anti-RXR (NR concentration 270 nM, RXRa partner concentration 90 nM)
Summary of the method: as §1

[9] = system: PPARg:RXRa 30nM:10nM, anti-RXR (NR concentration 30 nM, RXRa partner concentration 10 nM)
Summary of the method: as §1

[10] = system: PPARg:RXRa 90nM:30nM, anti-RXR (NR concentration 90 nM, RXRa partner concentration 30 nM)
Summary of the method: as §1

Row | Sequence | PBM binding z-score [1] | PBM binding z-score [2] | PBM binding z-score [3] | PBM binding z-score [4] | PBM binding z-score [5] | PBM binding z-score [6] | PBM binding z-score [7] | PBM binding z-score [8] | PBM binding z-score [9] | PBM binding z-score [10]
1 | ACTAGTCGGTCAGCTGAGGTCACACACAATTCGG | 5.04 | 4.68 | 4.97 | 3.86 | 1.32 | 4.15 | 2.51 | 2.99 | 0.573 | 2
2 | TAGCCTAGGTCATTCAGGGTCCAGTATAGAAAGC | 4.67 | 4.27 | 0.918 | 3.01 | 0.48 | 3.74 | 1.99 | 2.11 | 0.487 | 1.23
3 | CAGCCTAGGTCCGGGCCAGTATAGGAGGAACGTT | -0.987 | -1.11 | -0.834 | -1.41 | -1.47 | -1.78 | -0.191 | -0.878 | -0.996 | -1.2
4 | ACAGACAGGTGATGAATGTAACTCAGGCTATCAT | -0.237 | -0.163 | 0.164 | 0.1 | -0.131 | 0.166 | 0.735 | -0.0666 | 0.338 | -0.0676
5 | TAGCCTAGGTCATTCGGCCAGTATAGTACGCATC | 4.5 | 3.51 | 1.18 | 2.52 | 0.814 | 3.48 | 2.78 | 2.43 | 0.539 | 1.55
6 | CAGCCTAGGACAGGGCCAGTATAGGAGGAACGTT | -0.452 | -0.926 | -0.352 | -0.799 | -0.979 | -0.804 | 0.36 | -0.522 | -0.216 | -0.473
7 | ACCTCTAGGTAAAGTTCAGTGAAAGATCGATAGA | 0.698 | 1.23 | 0.94 | 0.893 | 0.102 | 1.58 | 1.08 | 2.32 | 0.584 | 1.63
8 | ACTATTAGTTGACTTAGGGCAACCGATACGACGC | 0.119 | 0.0991 | -0.0501 | 0.277 | 0.41 | 0.0707 | 0.995 | 0.159 | 0.448 | 0.379
9 | CCTGCTAGGTCAATGGTCACCTAAAGCAGCTCGC | 3.09 | 2.46 | 0.104 | 1.86 | -0.189 | 3.68 | 5.66 | 5.88 | 3.3 | 5.26
10 | CGTCCAAGGTCACAGGTCAGTGAAGAGATGACGG | 7.44 | 5.62 | 1.31 | 4.1 | 0.374 | 6.12 | 7.73 | 6.93 | 3.6 | 5.82
11 | CAAACTAGGTCACCGGTAGGTCAAAGTCCGCATG | 5.71 | 4.92 | 3.87 | 4.52 | 0.66 | 5.98 | 9.32 | 7.44 | 5.74 | 7.12
12 | AGTCAAAGTTCACCTAGGTAACGTAAGATATGCT | 6.25 | 5.63 | 3.58 | 3.92 | 1.2 | 4.94 | 7.15 | 6.41 | 3.81 | 5.63
13 | ACAGACAGGTGATGAAGGTAACTCACGCTATCAT | -0.0545 | 0.135 | -0.0211 | 0.0443 | -0.474 | 0.247 | 0.81 | 0.393 | 0.232 | -0.0255
14 | ACTCGGAGGACAAAGGTCCGAGCTACGCCAGTGA | -0.0908 | 0.0119 | -0.328 | -0.654 | -0.577 | 0.672 | 1.66 | 2.29 | 0.616 | 2.38
15 | ACTCTTAGTTGACTTAGGGCAACCGATACGACGC | 0.556 | 0.443 | 0.285 | 0.398 | 0.941 | 0.448 | 0.905 | 0.0993 | 0.38 | 0.299
16 | GCTTACGGTTCAAAGGTTATAGCATGAATAGAAT | 4.43 | 4.34 | 0.505 | 4.04 | -0.0859 | 5.44 | 4.71 | 5.6 | 2.92 | 5.08
17 | TCGAGTAGGTTAGTCGGGTCATTCAGCCAACATA | 1.62 | 1.62 | 0.312 | 1.98 | -0.941 | 3.14 | 1.39 | 2.4 | 1.36 | 1.95
18 | GCGACTAGGGCAAAGCAGGTTACCATAAGGTTGG | 0.0913 | 0.121 | -0.0293 | -0.376 | -1.03 | 1.17 | 1.63 | 1.77 | -0.187 | 0.722
19 | GATACAGGGTCAGCTATAGGCCAGAGTATGGAAA | 4.11 | 2.57 | -0.223 | 2.13 | -0.306 | 4.24 | 3.43 | 3.17 | 0.857 | 2.08

Row | Sequence | PBM binding z-score [1] | PBM binding z-score [2] | PBM binding z-score [3] | PBM binding z-score [4] | PBM binding z-score [5] | PBM binding z-score [6] | PBM binding z-score [7] | PBM binding z-score [8] | PBM binding z-score [9] | PBM binding z-score [10]
20 | CCGAGTAGGTTATGCGGCATTCAGGCAACGGTGA | -0.091 | 0.00702 | -0.177 | -0.0522 | -0.569 | 0.802 | 0.774 | 1.06 | -0.439 | 0.685
21 | CTCGAAAGGTCGTGCTAAGGTGAGTATACCAAAC | 5.5 | 4.12 | 0.337 | 3.46 | 0.12 | 5.03 | 3.4 | 4.54 | 1.67 | 3.46
22 | TAGCCTATGTCATTGGGCCAGTATAGTACGCATC | -0.278 | -0.41 | -0.519 | -0.0433 | -0.648 | 0.0352 | 0.577 | 0.178 | 0.0263 | 0.065
23 | CCAACTGGGCCAAGGTCATTGATCAGTCAAAGCA | 2.96 | 2.9 | 0.591 | 2.91 | -0.522 | 4.3 | 4.16 | 4.06 | 1.82 | 3.3
24 | CGTCCAAGGTCAGCAGGTCAGCGAAAGCGACGTG | 6.11 | 4.35 | 0.407 | 3.19 | -0.541 | 4.9 | 4.79 | 4.99 | 1.45 | 3.69
25 | ACTATTAGTTTACTTAGGGCAACCGATACGACGC | 0.0954 | 0.173 | 0.422 | 0.0496 | 0.375 | 0.0302 | 0.985 | 0.261 | 0.394 | 0.541
26 | TAGCCTAGTTCAGATCGGGCCAGTATACGCTATA | -0.29 | -0.351 | -0.598 | -0.308 | -0.592 | -0.113 | -0.019 | -0.325 | -0.538 | -0.475
27 | CAAACTAGGTCAAGGTCCAAGTCGGTTTGTGCCA | 3.75 | 2.44 | 0.225 | 1.55 | -0.00943 | 5.05 | 8.9 | 7.5 | 6.37 | 7.89
28 | CCTTACGGGTCAAGGCTATAGCACGGGTGGTACG | 5.49 | 3.26 | -0.261 | 2.59 | -0.119 | 4.88 | 3.91 | 4.41 | 1.45 | 2.99
29 | GGAACGAGGGTATTCGAGTTGATAGCATGGCGAT | 0.27 | 2.1 | -0.446 | -0.313 | -1.2 | -0.309 | 0.371 | -0.244 | -0.476 | -0.646
30 | AGAATGAGGGTACCAAAGATCAGGGAAACGCTTG | -0.148 | 2.43 | -0.475 | 0.326 | -0.167 | 1.18 | 1.28 | 1.52 | 0.506 | 1.19
31 | CGAACTAGGTCATCCAGGACAGTGAGTACATTGA | 4.32 | 2.81 | 0.741 | 1.9 | 0.24 | 4.49 | 7.45 | 6.5 | 3.99 | 5.85
32 | TAGCCTAGGTCATGCGCGCCAGTATAGTGTCGGC | 4.7 | 3.47 | 0.451 | 2.36 | 0.289 | 3.98 | 2.68 | 2.89 | 0.197 | 1.79
33 | AATACAGGGTCATCGTAGGCCTGAGTACGCACAG | 7.54 | 5.77 | 1.91 | 4.6 | 1.13 | 5.95 | 6.49 | 5.92 | 2.71 | 4.74
34 | CCAGACAGGTGAAACGTAACTCAGTCTGGTACGC | -0.253 | -0.0571 | -0.351 | -0.105 | -0.651 | 0.658 | 0.947 | 0.946 | -0.101 | 0.589
35 | TCAGACAGGTGAAAGTAACTCAGGTACGCAGTCG | 0.453 | 0.738 | -0.345 | 0.85 | -0.276 | 1.32 | 0.821 | 2.21 | 4.08 | 2.92
36 | CAGCCTAGGTCAGGCCCAGTATAGGAGGAACGTT | 1.06 | 0.524 | -0.444 | 0.0997 | -0.815 | 1.45 | 0.633 | 0.673 | -0.32 | 0.386
37 | AGAACCAGGGCAATGAGTTGATAGCACGGGTGGC | -0.133 | -0.319 | -0.429 | -0.657 | -0.564 | 0.717 | 1.19 | 0.451 | -0.539 | 0.047
38 | GCTCGGAGGACTAGGTCAGAGCTTTGTCCGTAGA | -0.693 | -0.505 | -1.09 | -0.622 | -1.5 | 0.919 | 0.339 | 1.04 | -1.04 | 0.269
